An excerpt weighted towards active compounds, which were near 1.6% of everything screened.
KCNQ2 pot: potentiators of rat KCNQ2 potassium channel; Potassium voltage-gated channel subfamily KQT member 2 (Rattus norvegicus), O88943; CHO-K1 KCNQ2, FluxOR thallium flux fluorescence; active compounds read high; 0.54% of 310,000 active; B-score at 10 µM;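 active means fluorescence ratio B-score at least 3 SD of library B-scores, with initial fluorescence B-score within 3 of them, cut at about 5.3 in these data; same plate scores as AID 2156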;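 further: B-score of peak minus minimum over baseline fluorescence ratio after K+ and Tl+ stimulus; positive B-score means potentiation of KCNQ2 with more thallium influx and brighter signal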
Target sequence (O88943 whole entry, looked up): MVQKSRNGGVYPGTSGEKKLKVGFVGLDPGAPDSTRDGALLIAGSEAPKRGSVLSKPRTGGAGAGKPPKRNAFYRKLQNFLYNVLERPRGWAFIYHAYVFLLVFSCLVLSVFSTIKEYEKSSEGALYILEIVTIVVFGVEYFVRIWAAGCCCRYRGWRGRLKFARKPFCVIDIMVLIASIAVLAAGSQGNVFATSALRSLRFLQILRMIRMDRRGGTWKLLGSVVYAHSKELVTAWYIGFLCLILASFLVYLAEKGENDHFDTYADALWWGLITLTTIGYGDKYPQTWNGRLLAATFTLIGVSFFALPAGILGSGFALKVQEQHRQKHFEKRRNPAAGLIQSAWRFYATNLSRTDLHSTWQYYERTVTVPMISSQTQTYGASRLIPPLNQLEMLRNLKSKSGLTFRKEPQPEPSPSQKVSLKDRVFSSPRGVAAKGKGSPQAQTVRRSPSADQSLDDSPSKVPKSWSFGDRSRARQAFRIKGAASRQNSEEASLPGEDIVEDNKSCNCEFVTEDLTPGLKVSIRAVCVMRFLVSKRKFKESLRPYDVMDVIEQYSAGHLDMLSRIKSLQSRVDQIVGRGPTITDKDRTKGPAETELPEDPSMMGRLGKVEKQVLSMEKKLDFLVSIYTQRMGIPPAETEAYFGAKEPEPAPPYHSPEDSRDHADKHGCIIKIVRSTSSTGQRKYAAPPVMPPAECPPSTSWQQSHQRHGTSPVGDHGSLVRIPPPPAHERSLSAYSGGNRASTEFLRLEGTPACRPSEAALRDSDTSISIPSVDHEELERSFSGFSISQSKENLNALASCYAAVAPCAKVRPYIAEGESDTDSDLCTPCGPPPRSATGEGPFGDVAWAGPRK
KCNQ2 inh: rat KCNQ2 potassium channel inhibitors, primary screen, cell-based, CHO-K1, FluxOR thallium flux, B-score. B-score at 10 µM. Potassium voltage-gated channel subfamily KQT member 2 (Rattus norvegicus), O88943. 1.1% of 310,000 active. 20 min; active compounds read low;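 active means fluorescence ratio B-score at most minus 3 library SDs, with starting brightness B-score within 2 library SDs, cut at about -5.5 in these data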
Each line names hits and unclear results; the compound was inactive in the other large screens.

Cc1ccc(Nc2nc(N3CCN(C)CC3)nc(N)c2[N+](=O)[O-])cc1C	none (no result: KCNQ2 pot)
N#CCCN(NC1=NS(=O)(=O)c2ccccc21)C(=O)c1ccccc1Br	none
O=C(COc1ccc(Br)cc1)NC1CC1	none
COc1ccc(C(=O)CCN2CCN(c3ccc(OC)cc3)CC2)cc1	none (no result: KCNQ2 pot)
O=C1CN(C(=O)CSc2nc(-c3ccc(Cl)cc3)cs2)c2ccccc2N1	none (no result: KCNQ2 pot)
Cn1cc(CC(=O)NC2CCCCC2)c2ccccc21	KCNQ2 pot 5.38
COc1ccc(Cl)cc1NC(=O)CC1CCCC1	none (no result: KCNQ2 pot)
c1ccc(N2CCOCC2)c(Nc2nc3ccccc3n3cnnc23)c1	KCNQ2 inh -6.3
CC(Sc1nc2ccccc2n1C)C(=O)NC(c1ccccc1)c1ccccc1 (stereo not given)	KCNQ2 inh -6.1
CC(Oc1ccc(Br)cc1)c1nc2c3ccccc3nc(=S)n2[nH]1 (stereo not given)	KCNQ2 pot 5.42
Cc1ccc(CN2CCSCC2)cc1	none (no result: KCNQ2 pot)
CCCCC(CC)CNC(=O)c1ccc2c(c1)OCO2 (stereo not given)	KCNQ2 inh -7
Cc1cc(S(=O)(=O)Nc2ccc(C(=O)NCCCN3CCCC3=O)cc2)ccc1F	none (no result: KCNQ2 pot)
NC1=NC(=O)/C(=C/c2cn(Cc3ccccc3)c3ccccc23)S1	none (no result: KCNQ2 pot)
OCCC1CN(CC2CCCCC2)CCN1C1CCCC1 (stereo not given)	none
O=C(c1ccc(Cl)c(Cl)c1)N(Cc1ccco1)c1ccc(O)cc1	KCNQ2 inh -6.39
CC(C)C[C@H](NC(=O)OC(C)(C)C)c1nnc(SCc2ccccc2)o1	KCNQ2 inh -6.87
O=c1c(Cc2ccccc2)c(O)ccn1Cc1ccco1	none
O=c1oc(-c2ccc(Br)o2)nc2ccccc12	none
Cc1cccc2c1-c1sc(C(=O)N3CCCCC3)cc1CO2	none (no result: KCNQ2 pot)
Cc1ccc(N(C)S(=O)(=O)c2ccc(-c3cnc(C4CC4)o3)cc2)cc1	KCNQ2 inh -9.5
Nc1nc(Cl)cc(Nc2ccccc2Cl)n1	none
Cc1cc(Nc2ccccc2)c2c([N+](=O)[O-])ccc(C)c2n1	KCNQ2 inh -7.3
COC(=O)C(CC(=O)c1ccc(Cl)cc1)c1ccc(C)cc1 (stereo not given)	KCNQ2 inh -6.5
O=C(NC1CC2CCCC(C1)N2C(=O)Nc1ccccc1Cl)C1CC1 (stereo not given)	none (no result: KCNQ2 pot)
S=c1[nH]c2ccc(Cl)cc2s1	KCNQ2 pot 20.9
CC(C)S(=O)(=O)c1cnc(-c2cccnc2)nc1N	none (no result: KCNQ2 pot)
CS(=O)(=O)N(CC(=O)Nc1ccccc1-c1ccccc1)c1ccccc1	none (no result: KCNQ2 pot)
Cc1cccc(-n2cc(-c3ccccc3)c3c(N4CCOCC4)ncnc32)c1	KCNQ2 inh -6.67
CCN(CC)c1ccc(NC(=O)CSc2ccsc2[N+](=O)[O-])c(C)c1	KCNQ2 pot 5.47
N/C(=N\OC(=O)N1c2ccccc2Sc2ccccc21)c1ccccc1	KCNQ2 inh -6.5
CC1CN(C(=O)N2c3ccccc3Sc3ccccc32)CC(C)O1 (stereo not given)	KCNQ2 inh -6.23
O=C(OCc1nnc(-c2ccccc2)o1)c1cn(-c2ccccc2)nc1-c1ccccc1	KCNQ2 inh -6.23
CCn1c(COC(=O)CNC(=O)c2cc(OC)c(OC)c(OC)c2)nc2cc(S(=O)(=O)N(C)C)ccc21	none (no result: KCNQ2 pot)
O=C(Nc1cn(-c2ccccc2)nc1-c1ccc(Cl)cc1)c1ccccc1	none (no result: KCNQ2 pot)
CCn1c(SCc2ccccc2)nc2ccccc2c1=O	KCNQ2 pot 8.2
O=C(Nc1cc(Cl)ccc1N1CCCCC1)c1cccs1	none (no result: KCNQ2 pot)
CC1=NN(C(=O)c2cccnc2)C(O)(C(F)(F)F)C1 (stereo not given)	KCNQ2 pot 11
CC(OC(=O)c1ccc(-c2ccc(O)cc2)cc1)C(=O)NC1CCCCC1C (stereo not given)	none (no result: KCNQ2 pot)
CN1CCN(C(=S)C(=O)Nc2ccc(Br)cc2)CC1	none
CC(=O)Nc1cccc(NC(=O)c2cc(-c3cccnc3)nc3ccc(Br)cc23)c1	none (no result: KCNQ2 pot)
NC(=O)C1CCN(CC(=O)Nc2nc(-c3ccccc3)cs2)CC1	none (no result: KCNQ2 pot)
CCCCCn1c(=O)[nH]c2cc(C(=O)NCCCN3CCCCC3CC)ccc2c1=O (stereo not given)	none
CC1CCN(C(=O)N2c3ccccc3Sc3ccccc32)CC1	none (no result: KCNQ2 pot)
CCCCCc1nnc(NC(=O)CN2C(=O)C3CCCCC3C2=O)s1 (stereo not given)	none (no result: KCNQ2 pot)
Cc1ccc(N2C(=O)c3cccc4c(Oc5ccccc5[N+](=O)[O-])ccc(c34)C2=O)c(C)c1	KCNQ2 inh -6
COC(=O)CSc1nnc(CNS(=O)(=O)c2ccc(Cl)cc2)n1C	none
CCOc1ccc(C(=O)CCN2CCCCCC2)cc1	KCNQ2 inh -6.58
O=c1[nH]cnc2scc(-c3ccc(Br)cc3)c12	none
O=C(Nc1nc(-c2ccccc2)cs1)c1ccc(N2CCOCC2)c([N+](=O)[O-])c1	KCNQ2 inh -7.8
Cc1ccc(C(c2cc(Br)ccc2O)N2CCSCC2)cc1 (stereo not given)	KCNQ2 inh -5.83
c1ccc(CN2c3ccccc3-c3nc4ccccc4n3C2c2ccccn2)cc1 (stereo not given)	none (no result: KCNQ2 pot)
Cc1oc2ccc(OCc3ccc(F)cc3Cl)cc2c1C(=O)O	KCNQ2 pot 7
COC(=O)C1=NN(C(=O)c2ccccc2)C(C)(O)C1 (stereo not given)	none
FC(F)(F)c1ccc(C2[C@H]3CN(Cc4cccnc4)[C@H](c4ccccc4)C34CC2(c2cccnc2)C4)cc1 (stereo not given in full)	KCNQ2 inh -7.17
Cc1csc(N2CCCC2c2nc3cc(Cl)c(N4CCCCC4)cc3n2CCOCCO)n1 (stereo not given)	none
CC(C)OC(=O)C(C)(C)Oc1ccc(C(=O)c2ccc(Cl)cc2)cc1	KCNQ2 inh -8.13
O=C(NCCc1ccc(Cl)cc1)C1COc2ccccc2O1 (stereo not given)	KCNQ2 inh -6.03
Cc1ccc(C(=O)N2Cc3ccccc3CC2C(=O)O)cc1 (stereo not given)	none
COCCN(C(=O)c1ccccc1)c1nc(-c2ccc(OC)cc2)cs1	none (no result: KCNQ2 pot)
CC(=O)N(C)c1ccc(NC(=O)Nc2ccc(C)c(C)c2)cc1	none (no result: KCNQ2 pot)
O=S(=O)(NCCN1CCOCC1)c1ccc(-c2ccc(S(=O)(=O)NCCN3CCOCC3)cc2)cc1	none (no result: KCNQ2 pot)
COc1ccc(OC)c(N2CC(O)(c3ccccc3)[N+]3=C2SCCC3)c1 (stereo not given)	none (no result: KCNQ2 pot)
O=c1/c(=C\c2cccc(O)c2)sc2nc(-c3ccccc3)c(-c3ccccc3)n12	none (no result: KCNQ2 pot)
CC1(C)CC2CC(C)(CN2C(=S)Nc2ccccc2)C1 (stereo not given)	none (no result: KCNQ2 pot)
CN(C)CCOc1ccc(C(C)(C)c2ccccc2)cc1	none (no result: KCNQ2 pot)
Cc1cc(NC(=O)c2cc(-c3ccc(C)s3)nc3ccccc23)no1	none (no result: KCNQ2 pot)
CS(=O)(=O)N1CCc2cc(NC(=O)c3ccc(Cl)cc3Cl)ccc21	none (no result: KCNQ2 pot)
Cc1cc(=O)c2cc(Br)ccc2[nH]1	none (no result: KCNQ2 pot)
COc1ccc(CCNC/C=C/c2ccccc2)cc1	none
CC1CN(C2CCN(C(=O)COc3ccc(Cl)cc3)CC2)CC(C)O1 (stereo not given)	none (no result: KCNQ2 pot)
CS(=O)(=O)N1CCN(c2ccccc2NC(=O)c2cc3ccccc3o2)CC1	none
OCCC1CN(C2CCN(c3ccccc3)CC2)CCN1Cc1ccc(F)c(F)c1 (stereo not given)	none (no result: KCNQ2 pot)
Cc1cc(C)cc(NC(=O)N2CCN(C/C=C/c3ccccc3)CC2)c1	none (no result: KCNQ2 pot)
Cc1cccc2cc3c(NC(=O)C(C)(C)C)nn(CC(C)C)c3nc12	none (no result: KCNQ2 pot)
CC(C)CC(C(=O)N1CCc2ccccc2C1)N1C(=O)c2ccccc2C1=O (stereo not given)	KCNQ2 inh -6.5

Assay outcomes deposited in PubChem BioAssay by Johns Hopkins Ion Channel Center.
